Measurements as given in PubChem BioAssay (NCATS).
“And” between values parts separate entries of the source, which are not always exact repeats. Identical values can stand only once. Records with an inconclusive call do not appear. The source holds several records for some structures; these can differ, active in one and inactive in another. The source made the active and inactive calls. Unless noted, calls follow the shape of the dose curve; as a rule, active = well fitted curve in the direction sought with a large enough effect; inconclusive = small, poorly fitted or top-dose-only effect, or another doubt; inactive = no such curve, though single readings can be large; an effect the other way counts as inactive or inconclusive.

Legend:
[1] = P-glycoprotein substrates identified in KB-8-5-11 adenocarcinoma cell line, qHTS therapeutic library screen (AID 1346987); also: nearly all actives have a fitted effect of over 65% in size; also: potency is read from the fitted curve at half-maximal effect
Method in brief: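 Luminescence from CellTiter-Glo, read 5 min after addition, quantified survival of KB-8-5-11 (P-gp-overexpressing) cells exposed to compounds for 72 h. AC50 was derived from concentration-response curves.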

[2] = qHTS of pediatric cancer cell lines to identify multiple opportunities for drug repurposing: Primary screen for DAOY cells (AID 1347090); also: nearly all actives have a fitted effect of over 55% in size; also: potency is read from the fitted curve at half-maximal effect
Method in brief: (§1)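 Eight- or eleven-point concentration series, 48 h treatment at 37 degrees C in growth media; readout CellTiter-Glo luminescence. Potency and efficacy were taken from the concentration-response curves.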

[3] = qHTS of pediatric cancer cell lines to identify multiple opportunities for drug repurposing: Primary screen for SJ-GBM2 cells (AID 1347091); also: potency is read from the fitted curve at half-maximal effect
Method in brief: as §1

[4] = qHTS of pediatric cancer cell lines to identify multiple opportunities for drug repurposing: Primary screen for A673 cells (AID 1347092); also: nearly all actives have a fitted effect of over 45% in size; also: potency is read from the fitted curve at half-maximal effect
Method in brief: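 Cell viability of A673 measured by CellTiter-Glo ATP luminescence after 48 hours compound exposure. Dilution series spanned 0.78 nM to 46 µM (MIPE, 11-point) or 0.59 nM to 46 µM (NPC, 8-point); bortezomib 2.3 uM positive control.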

[5] = qHTS of pediatric cancer cell lines to identify multiple opportunities for drug repurposing: Primary screen for SK-N-MC cells (AID 1347093); also: potency is read from the fitted curve at half-maximal effect
Method in brief: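 Metabolically active cells were quantified by ATP-dependent luminescence (CellTiter-Glo, 15 min at room temperature) following 48 h treatment. Cells had been plated at 500-1,000 per well and settled for 5 h beforehand.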

[6] = qHTS of pediatric cancer cell lines to identify multiple opportunities for drug repurposing: Primary screen for BT-37 cells (AID 1347094); also: potency is read from the fitted curve at half-maximal effect
Method in brief: (§2)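 Following a 5-hour attachment period, cells at 500-1,000/well received compounds and were cultured for 48 hours. CellTiter-Glo was added and luminescence read to estimate viable, metabolically active cells.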

[7] = qHTS of pediatric cancer cell lines to identify multiple opportunities for drug repurposing: Primary screen for NB-EBc1 cells (AID 1347095); also: potency is read from the fitted curve at half-maximal effect
Method in brief: as §2

[8] = qHTS of pediatric cancer cell lines to identify multiple opportunities for drug repurposing: Primary screen for U-2 OS cells (AID 1347096);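 also: plate controls were DMSO wells for no effect and bortezomib positive control wells for full effect; nearly all actives have a fitted effect of over 50% in size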
Method in brief: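 Cells (500-1,000/well) in growth media were settled 5 h at 37 degrees C, then given compounds for 48 h. Viability was read as CellTiter-Glo luminescence. Primary runs used MIPE at 11 points (0.78 nM-46 µM) and NPC at 8 points (0.59 nM-46 µM); follow-ups used 11 points.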

[9] = qHTS of pediatric cancer cell lines to identify multiple opportunities for drug repurposing: Primary screen for SK-N-SH cells (AID 1347098); also: nearly all actives have a fitted effect of over 65% in size; also: potency is read from the fitted curve at half-maximal effect
Method in brief: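 Cells (500-1,000/well) rested 5 h, then received compounds for 48 h; metabolically active cells were measured by CellTiter-Glo luminescence. Final concentrations spanned up to 46 µM (MIPE, 11-point) or 0.59 nM-46 µM (NPC, 8-point) in primary screens, 11-point in follow-ups.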

[10] = qHTS of pediatric cancer cell lines to identify multiple opportunities for drug repurposing: Primary screen for NB1643 cells (AID 1347099); also: nearly all actives have a fitted effect of over 50% in size; also: potency is read from the fitted curve at half-maximal effect
Method in brief: as §2

[11] = Natriuretic polypeptide receptor (hNpr1) antagonism - Pilot counterscreen GloSensor control cell line (AID 1347045; calls by dose curve; also: series mostly up to about 38 µM; % is scaled to controls: 0 for no effect and ±100 for the full control effect)
Method in brief: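 Cells were first seeded and incubated overnight at 37C, then loaded with 2% GloSensor substrate for 2 h. Compounds were added for 30 min at room temperature, followed by a baseline read, 50 uM SNP and a final read after 20 min.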

[12] = molecular target: Atrial natriuretic peptide receptor 1 (Homo sapiens) (UniProt P16066); assay: Natriuretic polypeptide receptor (hNpr1) antagonism - Pilot screen (AID 1347049; calls by dose curve;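 also: HEK293 cells with hNpr1 and GloSensor cGMP luciferase stimulated by 0.1 nM hNppA; agonist-evoked cGMP luminescence read 20 min after hNppA addition; series mostly up to about 58 µM; % is scaled to controls: 0 for no effect and ±100 for the full control effect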)
Sequence of Atrial natriuretic peptide receptor 1 (Homo sapiens) (P16066 whole entry, looked up): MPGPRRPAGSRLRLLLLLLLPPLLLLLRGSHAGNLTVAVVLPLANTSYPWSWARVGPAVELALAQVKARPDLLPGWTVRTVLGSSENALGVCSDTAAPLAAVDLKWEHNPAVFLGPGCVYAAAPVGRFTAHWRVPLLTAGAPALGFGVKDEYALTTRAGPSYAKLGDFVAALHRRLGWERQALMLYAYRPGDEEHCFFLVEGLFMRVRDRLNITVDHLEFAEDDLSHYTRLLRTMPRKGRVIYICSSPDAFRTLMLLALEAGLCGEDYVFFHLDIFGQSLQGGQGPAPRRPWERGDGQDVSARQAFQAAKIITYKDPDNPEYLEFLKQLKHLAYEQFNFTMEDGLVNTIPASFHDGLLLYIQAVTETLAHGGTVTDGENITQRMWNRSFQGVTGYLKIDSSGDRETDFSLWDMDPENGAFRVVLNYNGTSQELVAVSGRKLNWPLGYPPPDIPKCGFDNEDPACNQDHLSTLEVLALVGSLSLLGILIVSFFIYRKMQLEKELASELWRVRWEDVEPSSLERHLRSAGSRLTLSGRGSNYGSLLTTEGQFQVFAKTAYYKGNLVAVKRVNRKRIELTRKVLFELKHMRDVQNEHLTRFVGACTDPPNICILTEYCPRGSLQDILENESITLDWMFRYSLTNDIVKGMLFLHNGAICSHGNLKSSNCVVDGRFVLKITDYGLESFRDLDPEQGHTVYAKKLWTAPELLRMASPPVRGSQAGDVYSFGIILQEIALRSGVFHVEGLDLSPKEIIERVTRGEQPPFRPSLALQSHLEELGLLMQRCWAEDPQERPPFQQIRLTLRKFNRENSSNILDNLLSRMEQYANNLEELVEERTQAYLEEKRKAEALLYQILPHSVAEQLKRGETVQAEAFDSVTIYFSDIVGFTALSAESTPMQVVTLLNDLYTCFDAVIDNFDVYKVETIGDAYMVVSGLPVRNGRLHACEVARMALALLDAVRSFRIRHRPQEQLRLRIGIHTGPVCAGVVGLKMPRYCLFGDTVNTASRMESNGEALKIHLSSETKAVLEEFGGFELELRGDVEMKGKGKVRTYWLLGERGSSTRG
Method in brief: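 Cells expressing receptor plus cGMP biosensor are seeded and incubated overnight at 37C, then loaded with GloSensor reagent (2% final) at room temperature for 2 h. Library compounds go on for 30 min. A pre-read precedes agonist (hNppA, 0.1 nM final) and a 20-min readout.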

[13] = molecular target: Atrial natriuretic peptide receptor 2 (Homo sapiens) (UniProt P20594); assay: Natriuretic polypeptide receptor (hNpr2) antagonism - Pilot subtype selectivity assay (AID 1347050; calls by dose curve; also: % is scaled to controls: 0 for no effect and ±100 for the full control effect)
Sequence of Atrial natriuretic peptide receptor 2 (Homo sapiens) (P20594 whole entry, looked up): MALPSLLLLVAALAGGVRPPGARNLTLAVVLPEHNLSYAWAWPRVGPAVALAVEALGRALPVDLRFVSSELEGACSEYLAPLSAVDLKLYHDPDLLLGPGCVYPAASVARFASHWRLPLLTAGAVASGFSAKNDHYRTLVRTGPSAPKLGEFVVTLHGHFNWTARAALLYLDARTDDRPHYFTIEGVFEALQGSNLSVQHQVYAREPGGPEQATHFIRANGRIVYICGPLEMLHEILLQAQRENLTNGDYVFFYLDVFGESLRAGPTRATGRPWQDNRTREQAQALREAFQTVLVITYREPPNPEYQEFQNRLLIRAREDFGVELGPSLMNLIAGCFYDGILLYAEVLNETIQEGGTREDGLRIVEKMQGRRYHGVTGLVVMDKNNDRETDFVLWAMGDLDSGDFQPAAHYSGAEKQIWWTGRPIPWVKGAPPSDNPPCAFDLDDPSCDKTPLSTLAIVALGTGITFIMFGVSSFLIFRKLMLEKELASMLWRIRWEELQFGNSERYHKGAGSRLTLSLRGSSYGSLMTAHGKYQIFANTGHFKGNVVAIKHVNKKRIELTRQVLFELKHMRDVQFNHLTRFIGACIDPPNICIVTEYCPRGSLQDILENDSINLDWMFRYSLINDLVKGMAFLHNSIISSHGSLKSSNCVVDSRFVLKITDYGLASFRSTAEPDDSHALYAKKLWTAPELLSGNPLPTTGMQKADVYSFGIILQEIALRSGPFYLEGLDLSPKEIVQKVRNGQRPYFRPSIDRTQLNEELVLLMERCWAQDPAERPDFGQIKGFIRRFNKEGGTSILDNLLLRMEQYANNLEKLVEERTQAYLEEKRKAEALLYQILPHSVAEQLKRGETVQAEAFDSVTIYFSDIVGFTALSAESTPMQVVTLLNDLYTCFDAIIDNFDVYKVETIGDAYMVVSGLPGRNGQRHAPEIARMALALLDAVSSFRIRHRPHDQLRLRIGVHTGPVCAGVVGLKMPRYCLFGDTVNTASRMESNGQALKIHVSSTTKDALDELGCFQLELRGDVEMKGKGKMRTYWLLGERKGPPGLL
Method in brief: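 Read-out: GloSensor luminescence (CCD imager), baseline vs post-stimulation. HEK293 cells expressing hNpr2; compounds pre-incubated 30-50 min at ambient temperature; hNppC 1 nM final, 20 min.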

[14] = NS1 protein of Zika virus - qHTS assay to identify small molecule inhibitors in human HEK 293 cells (AID 1347053); also: nearly all actives have a fitted effect of over 55% in size; also: potency is read from the fitted curve at half-maximal effect
Method in brief: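 Readout was TR-FRET using paired anti-NS1 antibodies after 24 h infection of HEK 293 cells with ZIKV MR766 (MOI = 0.5). Compound preceded virus by 1 h; reduced signal reflects lower NS1 expression.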

[15] = molecular target: T1, Tyrosine-protein phosphatase non-receptor type substrate 1 (Homo sapiens) + Leukocyte surface antigen CD47 (Homo sapiens) (UniProt P78324+Q08722); assay: CD47-SIRPalpha protein protein interaction - LANCE assay qHTS validation (AID 1347057; active = well fitted curve in the direction sought with a large enough effect in the signal ratio, with a control signal flat, not every such curve was filed as active; the % refers to the signal ratio; also: series mostly up to about 38 µM; 0% is about no effect)
T1 sequence (P78324 whole entry, looked up, the tested form may be a part): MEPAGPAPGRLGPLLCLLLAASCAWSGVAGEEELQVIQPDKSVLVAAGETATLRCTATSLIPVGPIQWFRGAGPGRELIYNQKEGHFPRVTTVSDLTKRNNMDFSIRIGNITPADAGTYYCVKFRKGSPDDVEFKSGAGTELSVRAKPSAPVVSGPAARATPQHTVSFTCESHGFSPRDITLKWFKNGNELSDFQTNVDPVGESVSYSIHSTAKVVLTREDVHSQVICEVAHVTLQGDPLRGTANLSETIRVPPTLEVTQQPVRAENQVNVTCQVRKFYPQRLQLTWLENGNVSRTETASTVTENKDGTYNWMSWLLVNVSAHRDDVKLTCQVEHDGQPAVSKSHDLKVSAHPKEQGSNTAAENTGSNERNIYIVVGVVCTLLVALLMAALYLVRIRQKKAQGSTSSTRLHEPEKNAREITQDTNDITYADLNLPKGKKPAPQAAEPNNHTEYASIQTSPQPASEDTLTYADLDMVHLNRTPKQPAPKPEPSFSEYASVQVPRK
T1 sequence (Q08722 whole entry, looked up, the tested form may be a part): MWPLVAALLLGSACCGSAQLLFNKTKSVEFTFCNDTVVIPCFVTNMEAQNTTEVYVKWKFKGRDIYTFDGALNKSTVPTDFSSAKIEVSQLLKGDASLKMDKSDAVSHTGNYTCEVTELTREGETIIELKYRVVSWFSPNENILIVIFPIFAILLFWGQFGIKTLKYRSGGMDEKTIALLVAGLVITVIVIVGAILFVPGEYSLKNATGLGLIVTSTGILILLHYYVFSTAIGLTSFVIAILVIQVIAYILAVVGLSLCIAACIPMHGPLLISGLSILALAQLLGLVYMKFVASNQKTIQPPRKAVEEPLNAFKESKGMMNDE
Method in brief: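 Inhibition of soluble CD47/SIRPalpha ectodomain association by titrated compounds, measured as 665/615 nm time-resolved FRET ratio after sequential 30 min room-temperature incubations.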

[16] = molecular target: T1, Tyrosine-protein phosphatase non-receptor type substrate 1 (Homo sapiens) + Leukocyte surface antigen CD47 (Homo sapiens); assay: CD47-SIRPalpha protein protein interaction - HTRF assay qHTS validation (AID 1347058; active = well fitted curve in the direction sought with a large enough effect in the signal ratio, not every such curve was filed as active; the % refers to the signal ratio; also: series mostly up to about 38 µM; 0% is about no effect)
Method in brief: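 Soluble extracellular domains (6His-CD47, Avi-tag-biotinylated SIRPalpha) in PBS pH 7.4 with 0.05% IGEPAL CA-630. Compounds were preincubated 30 min at RT with CD47 and anti-His-Eu, then SIRPalpha and SAV-XL665 were added. TR-FRET 665/615 ratio.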

[17] = molecular target: T1, Tyrosine-protein phosphatase non-receptor type substrate 1 (Homo sapiens) + Leukocyte surface antigen CD47 (Homo sapiens); assay: CD47-SIRPalpha protein protein interaction - Alpha assay qHTS validation (AID 1347059);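 also: bead proximity luminescence from CD47 binding SIRPalpha after compound preincubation with SIRPalpha; % is scaled to controls: 0 for no effect and ±100 for the full control effect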
Method in brief: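 In PBS (pH 7.4) with 0.05% IGEPAL CA-630, compound is preincubated with biotin-Avi-SIRPalpha ectodomain before His-CD47 ectodomain and affinity beads are added. Light-protected room-temperature incubations; AlphaScreen readout.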

[18] = molecular target: Parathyroid hormone/parathyroid hormone-related peptide receptor (Homo sapiens) (UniProt Q03431); assay: qHTS for PTHR1 Agonists: Optimization Screen against the NCGC LOPAC library (AID 1347079);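 also: GloSensor cAMP luminescence in HEK-293 GP2 cells expressing human PTHR1 with IBMX; 0% is about no effect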
Sequence of Parathyroid hormone/parathyroid hormone-related peptide receptor (Homo sapiens) (Q03431 whole entry, looked up): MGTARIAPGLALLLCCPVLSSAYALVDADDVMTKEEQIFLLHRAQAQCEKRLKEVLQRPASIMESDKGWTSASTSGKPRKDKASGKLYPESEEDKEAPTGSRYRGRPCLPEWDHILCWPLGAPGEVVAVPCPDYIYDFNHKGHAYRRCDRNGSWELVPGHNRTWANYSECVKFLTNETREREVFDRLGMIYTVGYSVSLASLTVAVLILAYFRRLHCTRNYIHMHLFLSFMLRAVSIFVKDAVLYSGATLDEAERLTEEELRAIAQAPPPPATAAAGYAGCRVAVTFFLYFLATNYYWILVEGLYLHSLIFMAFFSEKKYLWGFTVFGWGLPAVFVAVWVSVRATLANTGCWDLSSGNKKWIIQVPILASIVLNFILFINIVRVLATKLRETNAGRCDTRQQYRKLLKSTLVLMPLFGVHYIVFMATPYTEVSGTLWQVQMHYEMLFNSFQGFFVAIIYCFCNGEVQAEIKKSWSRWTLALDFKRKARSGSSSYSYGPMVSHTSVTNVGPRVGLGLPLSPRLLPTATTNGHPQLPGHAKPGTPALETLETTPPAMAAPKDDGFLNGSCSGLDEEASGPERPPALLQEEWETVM
Method in brief: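 HEK-293 GP2 cells, PTHR1 + GloSensor cAMP; 3000 cells/well, o/n. Luciferin + IBMX 0.5mM each (stock), 1 hr 37C. Cpd titration, 1 hr 37C. Lum after 15 min RT. Ctrl M-PTH(1-15) top 10uM.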

[19] = qHTS of pediatric cancer cell lines to identify multiple opportunities for drug repurposing: Primary screen for TC32 cells (AID 1347089); also: % is scaled to controls: 0 for no effect and ±100 for the full control effect; nearly all actives have a fitted effect of over 60% in size
Method in brief: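 Luminescent ATP read-out (CellTiter-Glo) of metabolically active TC32 cells after 48 h exposure. Concentration-response curves came from 11-point (MIPE, 0.78 nM–46 µM) or 8-point (NPC, 0.59 nM–46 µM) primary titrations; follow-up used 11 points.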

[20] = qHTS of pediatric cancer cell lines to identify multiple opportunities for drug repurposing: Primary screen for Saos-2 cells (AID 1347097); also: nearly all actives have a fitted effect of over 40% in size; also: potency is read from the fitted curve at half-maximal effect
Method in brief: as §2

COc1cc2nccc(Oc3ccc(NC(=O)NC4CC4)c(Cl)c3)c2cc1C(N)=O
active: Potency [2] 4.69 µM | Potency [3] 0.526 µM | Potency [4] 469 nM | Potency [5] 0.935 µM | Potency [6] 1.37 µM | Potency [7] 0.0935 µM | Potency [9] 1.52 µM | Potency [10] 2.96 µM
inactive: Potency [1] | Potency [8]

CCn1cc(C(=O)O)c(=O)c2cc(F)c(N3CCNC(C)C3)c(F)c21 (stereo not drawn)
inactive: outcome [11] | outcome [12] | Potency [13] | Potency [14] | outcome [15] | outcome [16] | outcome [17] | outcome [18] | Potency [19] | Potency [2] | Potency [3] | Potency [4] | Potency [5] | Potency [6] | Potency [7] | Potency [8] | Potency [20]

N[C@@H]1CONC1=O
inactive: outcome [11] | outcome [12] | Potency [13] | Potency [14] | outcome [15] | outcome [16] | outcome [17] | outcome [18] | Potency [19] | Potency [2] | Potency [3] | Potency [4] | Potency [5] | Potency [6] | Potency [7] | Potency [8] | Potency [20] | Potency [9] | Potency [10]

CC(C)(N)C(=O)N[C@H](COCc1ccccc1)C(=O)N1CCC2(CC1)CN(S(C)(=O)=O)c1ccccc12
inactive: Potency [1] | Potency [19] | Potency [2] | Potency [7] | Potency [8] | Potency [20]
active: Potency [5] 23.5 µM | Potency [9] 30.4 µM

CN(C)c1ccc(C2Nc3ccc4ccccc4c3C3=C2C(=O)CC(C)(C)C3)cc1Br (stereo not drawn)
inactive: Potency [1] | Potency [19] | Potency [2] | Potency [7] | Potency [8]
active: Potency [5] 7.43 µM

Cc1oncc1C(=O)Nc1ccc(C(F)(F)F)cc1
inactive and 11.8 µM (active): Potency [14]
active: Potency [5] 6.68 µM
inactive: outcome [11] | outcome [12] | Potency [13] | outcome [15] | outcome [16] | outcome [17] | outcome [18] | Potency [3] | Potency [6] | Potency [8] | Potency [20]

CC[C@H](Nc1ncnc2nc[nH]c12)c1nc2cccc(F)c2c(=O)n1-c1ccccc1
active: Potency [5] 0.935 µM | Potency [7] 14.8 µM | Potency [20] 9.35 µM | Potency [9] 7.64 µM | Potency [10] 16.6 µM
inactive: activity change, negative = cytotoxicity [1] 3.11% [at 9.29 µM]

COc1cccc2cc(-c3nc(C4CCC(C(=O)O)CC4)n4ncnc(N)c34)[nH]c12 (stereo not drawn)
inactive: Potency [10]
active: Potency [1] 296 nM and 1.46 µM and 1.3 µM | Potency [3] 0.935 µM | Potency [5] 0.0235 µM | Potency [7] 1.66 µM

O=C(C=Cc1ccc(/C=C/C(=O)Nc2ccc(C3=NCCN3)cc2)cc1)Nc1ccc(C2=NCCN2)cc1
inactive: Potency [1] | Potency [19] | Potency [2] | Potency [3] | Potency [4] | Potency [6] | Potency [7] | Potency [8] | Potency [20] | Potency [9] | Potency [10]

O=C(C1CC1)N1CC[C@@H](Cn2c(-c3ccc(-c4ccc5occc5c4)cc3)nc3cnccc32)C1
inactive: Potency [1] | Potency [19] | Potency [2] | Potency [4] | Potency [8] | Potency [20] | Potency [9]
active: Potency [3] 8.33 µM | Potency [5] 18.7 µM | Potency [7] 13.2 µM

CCOC(=O)N1CCC(=C2c3ccc(Cl)cc3CCc3cccnc32)CC1
inactive: outcome [11] | outcome [12] | Potency [13] | Potency [14] | outcome [15] | outcome [16] | outcome [17] | outcome [18] | Potency [19] | Potency [8]
active: Potency [3] 23.5 µM | Potency [4] 23.5 µM and 26.6 µM | Potency [7] 20.9 µM | Potency [9] 30.7 µM

Oc1ccc(C2CNCCc3c2cc(O)c(O)c3Cl)cc1 (stereo not drawn)
inactive: outcome [11] | outcome [12] | Potency [13] | Potency [14] | outcome [15] | outcome [16] | outcome [17] | outcome [18] | Potency [19] | Potency [2] | Potency [3] | Potency [4] | Potency [5] | Potency [6] | Potency [7] | Potency [8] | Potency [20] | Potency [9] | Potency [10]
